The source made the active and inactive calls.
Assays:
[1] = binders of probe aFSTL3 on microarray, primary screen, stem cell growth factor project, biochemical, small-molecule microarray, fluorescence 635/667 (AID 1064); settings: higher = more signal;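 note: measures binding of the biotinylated anti-FSTL3 antibody to printed compounds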
[2] = binders from COS7 lysate, DM2A8 probe, primary screen, torsin A project, cell lysate, small-molecule microarray, fluorescence 635/667 (AID 1065); settings: higher = more signal, COS7 lysate expressing mutant human TOR1A
[3] = binders of probe aFGF2 on microarray, primary screen, stem cell growth factor project, biochemical, small-molecule microarray, fluorescence 635/667 (AID 1067); settings: higher = more signal;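 note: measures binding of biotinylated aFGF2 protein to printed compounds on slides; z-score merges feature fluorescence and signal-to-noise across triplicate slides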
[4] = binders of probe aFGF10 on microarray, primary screen, stem cell growth factor project, biochemical, small-molecule microarray, fluorescence 635/667 (AID 1071); settings: higher = more signal;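 note: score merges 667 nm spot intensity and signal to noise from triplicate slides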
[5] = molecular target: Neurogenic locus notch homolog protein 2 (Homo sapiens) (UniProt Q04721); assay: Notch2 binders on small-molecule microarrays, primary screen, biochemical, small-molecule microarray, 635 nm fluorescence, stem cell growth factors (AID 1073); settings: Notch2 binding, higher = more signal
[6] = molecular target: Pro-neuregulin-1, membrane-bound isoform (Homo sapiens) (UniProt Q02297); assay: NRG1 binders on small-molecule microarrays, primary screen, psychiatric disease protein project, biochemical, small-molecule microarray, fluorescence 635/667 (AID 1075); settings: NRG1 binding, 635 nm fluorescence, higher = more signal;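 note: score combines 667 nm spot fluorescence with signal to noise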
[7] = system: Neuregulin-1 EGF-like domain; assay: binders of neuregulin-1 EGF-like domain, primary screen, biochemical, small-molecule microarray, 635 nm fluorescence (AID 1081); settings: small-molecule microarray binding, higher = more signal;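 note: binding of the protein to compounds printed on small-molecule microarray slides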
[8] = FRG1 promoter luciferase signal modulators, primary screen, FRG1 inhibition for FSHD, cell-based, C2C12 myotubes, firefly/Renilla luciferase, luminescence (AID 1084); settings: higher = more signal, called active from +8 up or from −8 down
[9] = binders of probe aFST on microarray, primary screen, stem cell growth factor project, biochemical, small-molecule microarray, fluorescence 635/667 (AID 1086); settings: higher = more signal;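 note: score merges 667 nm fluorescence with signal-to-noise of each printed compound spot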
[10] = binders of probe aHhip on microarray, primary screen, stem cell growth factor project, biochemical, small-molecule microarray, fluorescence 635/667 (AID 1087); settings: higher = more signal;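 note: score merges spot fluorescence at 667nm with spot signal to noise ratio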

Pro-neuregulin-1, membrane-bound isoform (Homo sapiens), sequence (Q02297 whole entry, looked up, the tested form may be a part, canonical isoform): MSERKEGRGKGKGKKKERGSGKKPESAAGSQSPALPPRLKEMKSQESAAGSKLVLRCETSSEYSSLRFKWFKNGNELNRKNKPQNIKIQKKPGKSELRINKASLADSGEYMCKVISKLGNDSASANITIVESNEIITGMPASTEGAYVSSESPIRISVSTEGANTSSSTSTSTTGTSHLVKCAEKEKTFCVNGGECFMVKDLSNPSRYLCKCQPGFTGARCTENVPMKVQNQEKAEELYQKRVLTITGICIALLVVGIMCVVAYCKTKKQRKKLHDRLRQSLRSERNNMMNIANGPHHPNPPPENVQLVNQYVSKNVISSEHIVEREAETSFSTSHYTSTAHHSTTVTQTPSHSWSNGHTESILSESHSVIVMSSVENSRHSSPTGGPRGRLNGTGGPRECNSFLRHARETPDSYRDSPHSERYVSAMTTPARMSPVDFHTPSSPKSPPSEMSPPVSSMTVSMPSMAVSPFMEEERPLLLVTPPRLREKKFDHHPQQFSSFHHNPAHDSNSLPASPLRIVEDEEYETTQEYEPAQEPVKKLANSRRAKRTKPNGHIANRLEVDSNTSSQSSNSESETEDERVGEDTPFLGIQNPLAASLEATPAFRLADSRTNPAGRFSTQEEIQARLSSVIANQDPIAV
Neurogenic locus notch homolog protein 2 (Homo sapiens), sequence (Q04721 whole entry, looked up, canonical isoform): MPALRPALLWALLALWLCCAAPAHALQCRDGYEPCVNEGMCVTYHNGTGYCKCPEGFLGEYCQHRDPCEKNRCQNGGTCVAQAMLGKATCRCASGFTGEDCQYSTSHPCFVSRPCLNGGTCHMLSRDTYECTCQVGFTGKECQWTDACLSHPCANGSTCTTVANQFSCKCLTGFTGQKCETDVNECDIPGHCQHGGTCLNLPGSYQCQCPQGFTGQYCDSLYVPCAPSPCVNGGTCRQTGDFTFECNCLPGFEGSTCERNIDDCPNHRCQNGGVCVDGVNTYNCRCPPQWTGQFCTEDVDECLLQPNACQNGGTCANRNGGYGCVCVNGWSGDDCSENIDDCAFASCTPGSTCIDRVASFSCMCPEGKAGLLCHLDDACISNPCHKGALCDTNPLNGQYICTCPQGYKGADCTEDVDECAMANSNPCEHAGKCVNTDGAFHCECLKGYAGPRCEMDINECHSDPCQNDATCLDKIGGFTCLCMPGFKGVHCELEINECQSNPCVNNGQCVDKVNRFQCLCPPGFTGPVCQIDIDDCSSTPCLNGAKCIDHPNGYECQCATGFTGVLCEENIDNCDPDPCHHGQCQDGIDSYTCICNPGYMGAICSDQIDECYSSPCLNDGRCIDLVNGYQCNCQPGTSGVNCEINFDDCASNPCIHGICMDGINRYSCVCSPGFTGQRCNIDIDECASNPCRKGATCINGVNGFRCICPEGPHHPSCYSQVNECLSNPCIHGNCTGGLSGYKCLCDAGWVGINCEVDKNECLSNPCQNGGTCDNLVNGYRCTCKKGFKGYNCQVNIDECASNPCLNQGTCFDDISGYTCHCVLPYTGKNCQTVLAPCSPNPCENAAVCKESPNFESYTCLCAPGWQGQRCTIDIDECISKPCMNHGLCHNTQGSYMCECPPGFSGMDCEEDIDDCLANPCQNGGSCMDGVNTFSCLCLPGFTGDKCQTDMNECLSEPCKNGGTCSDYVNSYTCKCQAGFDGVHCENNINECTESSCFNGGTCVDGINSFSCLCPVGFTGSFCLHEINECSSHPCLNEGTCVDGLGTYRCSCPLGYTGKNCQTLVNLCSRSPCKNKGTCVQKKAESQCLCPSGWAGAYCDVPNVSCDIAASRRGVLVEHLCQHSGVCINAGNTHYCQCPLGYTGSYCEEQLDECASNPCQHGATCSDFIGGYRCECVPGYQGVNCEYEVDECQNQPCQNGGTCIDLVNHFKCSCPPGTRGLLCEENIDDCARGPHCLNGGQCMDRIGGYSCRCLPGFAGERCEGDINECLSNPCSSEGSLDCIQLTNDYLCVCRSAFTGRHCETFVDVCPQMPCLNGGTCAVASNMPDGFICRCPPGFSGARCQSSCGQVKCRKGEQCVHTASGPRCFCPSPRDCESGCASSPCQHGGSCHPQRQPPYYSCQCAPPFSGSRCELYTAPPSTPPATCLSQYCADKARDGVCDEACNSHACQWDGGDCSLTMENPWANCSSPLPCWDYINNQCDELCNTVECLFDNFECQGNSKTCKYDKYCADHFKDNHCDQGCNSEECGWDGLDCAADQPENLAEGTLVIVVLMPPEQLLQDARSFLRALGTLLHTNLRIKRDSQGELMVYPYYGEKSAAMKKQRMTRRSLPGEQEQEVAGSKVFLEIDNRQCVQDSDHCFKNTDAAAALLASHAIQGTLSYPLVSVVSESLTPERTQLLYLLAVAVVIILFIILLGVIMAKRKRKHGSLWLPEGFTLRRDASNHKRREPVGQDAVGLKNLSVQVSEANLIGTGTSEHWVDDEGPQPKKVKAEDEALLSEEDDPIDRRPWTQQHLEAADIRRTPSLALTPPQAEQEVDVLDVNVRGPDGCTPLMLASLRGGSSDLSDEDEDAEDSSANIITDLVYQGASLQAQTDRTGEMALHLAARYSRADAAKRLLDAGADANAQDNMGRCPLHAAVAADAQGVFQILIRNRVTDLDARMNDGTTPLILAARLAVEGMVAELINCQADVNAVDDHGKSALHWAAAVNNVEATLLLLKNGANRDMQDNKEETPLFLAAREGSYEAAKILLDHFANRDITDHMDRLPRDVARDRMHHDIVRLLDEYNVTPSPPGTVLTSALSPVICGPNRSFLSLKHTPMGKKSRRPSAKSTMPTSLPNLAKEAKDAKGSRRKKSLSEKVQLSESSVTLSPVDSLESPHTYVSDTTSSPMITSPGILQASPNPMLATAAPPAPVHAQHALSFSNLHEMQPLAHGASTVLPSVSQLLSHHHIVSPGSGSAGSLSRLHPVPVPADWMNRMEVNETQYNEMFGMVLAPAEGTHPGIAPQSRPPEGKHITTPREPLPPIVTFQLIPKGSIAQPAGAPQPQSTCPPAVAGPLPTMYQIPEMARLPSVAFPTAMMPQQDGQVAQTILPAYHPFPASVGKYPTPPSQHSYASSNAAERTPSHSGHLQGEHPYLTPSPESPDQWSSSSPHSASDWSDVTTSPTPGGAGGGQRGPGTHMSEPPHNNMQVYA

| Structure (SMILES) | composite z-score [1] | composite z-score [2] | composite z-score [3] | composite z-score [4] | composite z-score [5] | composite z-score [6] | composite z-score [7] | z-score [8] | composite z-score [9] | composite z-score [10] |
| --- | --- | --- | --- | --- | --- | --- | --- | --- | --- | --- |
| C=CC[C@@]1(C(=O)NCCCOC)N=C(c2ccc(OCCCO)cc2)O[C@@H]1c1ccccc1CN=[N+]=[N-] | 0.227 | -0.448 | 0.106 | 0.744 | 1.43 | 1.79 | 1.03 | -1.97 (inactive) | 1.25 | -0.105 |
| Cc1ccc(S[C@]2(C(=O)NC(C)C)CC(=O)N(Cc3ccccc3)[C@@H]2c2ccc(CO)cc2I)cc1 | 1.28 | -0.37 | -0.0303 | 0.176 | -0.705 | 0.291 | 0.478 | -0.259 (inactive) | -0.26 | -0.226 |
| COC(=O)[C@]1(Cc2ccccc2CN=[N+]=[N-])N=C(c2ccc(OCCCO)cc2)O[C@@H]1c1ccccc1N=[N+]=[N-] | 0.0455 | 0.157 | -0.0465 | -0.223 | -0.206 | 0.829 | 1.18 | 3.39 (inactive) | 0.163 | -0.266 |
| CN1C(=O)C2CC=C(C3=CCO[C@@H]3[C@H]3CCCN3S(=O)(=O)c3ccccc3[N+](=O)[O-])CC2C1=O (stereo not given in full) | 0.895 | -0.216 | -0.166 | 0.114 | -0.456 | 0.789 | -0.132 | -0.869 (inactive) | 0.0699 | 0.0373 |
| COCCCNC(=O)[C@]1(Cc2ccccc2CN=[N+]=[N-])N=C(c2ccc(OCCCO)cc2)O[C@@H]1c1ccccc1N=[N+]=[N-] | 1.19 | 0.694 | 0.359 | 0.425 | 1.43 | 0.527 | 1.11 | -0.881 (inactive) | 0.762 | 0.0623 |
| COc1ccc(CCNC(=O)[C@@H]2c3ccccc3C(=O)N(Cc3cc(F)cc(C(F)(F)F)c3)[C@H]2c2ccc(CO)cc2)cc1 | 1.65 | 0.705 | 0.272 | 0.235 | 0.158 | 1.17 | 0.975 | -1.36 (inactive) | 2.49 | -0.251 |
| CCCCCCc1nc(-c2ccc(OC)nc2)c(C)c2c1[Si](C(C)C)(C(C)C)OC2 | -0.314 | -0.0637 | -0.0502 | -0.234 | 0.0716 | -0.64 | -0.59 | 0.329 (inactive) | 0.0446 | -0.0994 |
| COCCOC(=O)N1C(=O)[C@@]2(c3cc(C#CC4=CCCCC4)ccc31)[C@H](C(=O)N1CCCCCCC1)[C@H]1C(=O)O[C@H](c3ccccc3)[C@H](c3ccccc3)N1[C@@H]2c1ccccc1OCCO | 2.57 | 0.571 | 0.0328 | 0.271 | 1.08 | 1.11 | 1.18 | 0.927 (inactive) | 2.04 | 0.33 |
| O=C1O[C@@H](c2ccccc2)[C@@H](c2ccccc2)N2[C@@H](c3ccc(OCCO)cc3)[C@]3(C(=O)Nc4ccc(C#CC5=CCCCC5)cc43)[C@@H](C(=O)Nc3nc4ccccc4s3)[C@H]12 | -0.574 | 0.0484 | -0.357 | 0.3 | 0.91 | 0.744 | 0.651 | 4.67 (inactive) | -1.06 | -1.07 |
| C[N+](C)(C)CCCC[C@@H]1NC(=O)[C@H]2C[C@@H](C(=O)NCCCCCN)[C@@H](c3ccc(O)cc3)N2C1=O | 0.0912 | 1.95 | -0.0593 | 0.873 | 0.717 | 1.79 | 1.21 | -0.0231 (inactive) | 1.2 | 0.0722 |
| [N-]=[N+]=NCc1ccccc1[C@H]1OC(c2ccc(OCCCO)cc2)=N[C@@]1(Cc1ccccc1N=[N+]=[N-])C(N)=O | 0.0097 | 0.998 | 0.05 | 0.995 | 1.54 | 1.7 | 1.11 | 4.46 (inactive) | 1.76 | -0.156 |
| COC(=O)C(CC#Cc1ccc2c(c1)[C@]1(C(=O)N2)[C@H](C(=O)N2CCN(c3ncccn3)CC2)[C@H]2C(=O)O[C@H](c3ccccc3)[C@H](c3ccccc3)N2[C@@H]1c1ccc(O)cc1)C(=O)OC | 2.65 | 0.987 | 0.374 | 1.01 | 1.53 | 1.44 | 1.31 | 1.41 (inactive) | 2.24 | 0.102 |
| C=CCNC(=O)[C@@H]1[C@H]2C(=O)O[C@H](c3ccccc3)[C@H](c3ccccc3)N2[C@H](c2ccc(OCCO)cc2)[C@@]12C(=O)Nc1ccc(C#CC3=CCCCC3)cc12 | -0.607 | 0.308 | -0.0442 | 0.924 | 1.02 | 1.28 | 1.29 | -0.138 (inactive) | 0.597 | -0.186 |
| COCCCNC(=O)[C@@]1(CCC(=O)OC(C)(C)C)N=C(c2ccc(OCCCO)cc2)O[C@H]1c1ccccc1 | 0.593 | 0.737 | 0.0584 | 0.186 | 1.23 | 1.64 | 1.3 | -1.79 (inactive) | 1.16 | 0.0424 |
| COC(=O)[C@@]1(Cc2ccc(OC)cc2)[C@@H]2[C@@H](CC(=O)[C@H]2CC(=O)C(=O)N(C)C)CN1C(=O)c1ccccc1 | 2.09 | 0.496 | 0.81 | 1.2 | 1.78 | 1.69 | 1.06 | -0.224 (inactive) | 2.67 | 0.357 |
| Cc1ccc(S[C@]2(C(=O)NCC(C)C)CC(=O)N(C(C)C)[C@@H]2c2ccc(CO)cc2I)cc1 | 1.12 | 1.39 | 0.0519 | -0.41 | -0.365 | 1.18 | -0.569 | -0.999 (inactive) | 0.161 | 0.0327 |
| O=C1N(Cc2ccccc2)c2ccccc2C[C@@]12N=C(c1ccc(OCCCO)cc1)O[C@H]2c1ccccc1 | -0.0448 | 0.0182 | -0.0129 | 0.311 | 0.18 | 0.909 | 1.14 | -2.64 (inactive) | -0.238 | -0.0925 |
| COCCCNC(=O)[C@@]1(c2ccc([N+](=O)[O-])cc2)CC(=O)N(C2CCCCC2)[C@@H]1c1ccc(CO)cc1I | 0.234 | 1.2 | 0.0247 | 0.0624 | -0.161 | 0.944 | 1.31 | -1.27 (inactive) | -0.0119 | 0.259 |
| O=C1N(Cc2ccccc2)Cc2ccccc2C[C@@]12COC(c1ccc(OCCCO)cc1)=N2 | 1.18 | 0.455 | -0.0428 | -0.0784 | -0.0568 | 0.605 | 1.21 | -1.58 (inactive) | 0.419 | 0.369 |
| O=C/C=C/c1ccc(-c2ccccc2)cc1 | 0.4 | -0.0761 | -0.0785 | 0.182 | -0.327 | -0.727 | -0.836 | 2.7 (inactive) | -0.0543 | 0.21 |
| Cc1ccc(N2C(=O)c3ccccc3[C@@H](C(=O)NCCN3CCOCC3)[C@@H]2c2ccc(CO)cc2)nc1 | 1.02 | -1.48 | -0.116 | -0.319 | -1.34 | 0.209 | -0.297 | 0.169 (inactive) | -0.58 | -0.249 |
| COC(=O)C1=CC(CCCO)=CC(c2ccc(CN3CCCC3)cc2)N(C)C=C1C(=O)OC (stereo not given) | 0.114 | 1.34 | 0.0755 | 1.21 | 1.13 | 1.93 | 1.18 | 0.48 (inactive) | 0.989 | -0.219 |
| O=C(O)C1=CC[C@H]2C(=O)N(c3ccccc3)C(=O)[C@@H]12 | 0.115 | -0.037 | 0.0601 | 0.676 | 1.58 | 0.42 | 1.16 | -0.127 (inactive) | 0.914 | 0.0749 |
| COc1cccc(C)c1NC(=O)O[C@H]1[C@H](OC(=O)Nc2ccc3c(c2)OCO3)[C@H](OC(=O)Nc2ccc3c(c2)OCO3)[C@@H](OC)O[C@@H]1CO | 0.394 | 0.439 | 0.06 | 0.867 | 1.25 | 1.13 | 1.35 | 3.61 (inactive) | 1.05 | 0.12 |
| COC(=O)[C@@]1(Cc2ccccc2)[C@H]2c3cc(C(=O)N(C)C)n(Cc4nc5ccccc5[nH]4)c3C[C@H]2CN1C(=O)c1ccccc1 | 1.1 | 1.08 | 0.214 | 0.572 | 1.77 | 2.12 | 1.33 | -1.3 (inactive) | 1.37 | -0.315 |
| COc1ccc([Si](C)(C)[C@@H]2[C@@H](CC(=O)N(CCO)Cc3ccccc3)O[C@]3(C(=O)N(Cc4cccc(I)c4)c4ccccc43)[C@H]2C)cc1 | 2.68 | 1.17 | -0.0422 | 0.396 | 0.779 | 0.496 | 1.13 | -0.939 (inactive) | 0.42 | 0.572 |
| CCCCCCCCCCC(O)C1C=CC2C(=O)N(C)C(=O)C2N1Nc1ccccc1 (stereo not given) | 0.889 | 0.149 | -0.229 | -1.07 | -0.932 | 0.0962 | -0.101 | 0.767 (inactive) | -0.191 | -0.469 |
